The nature of assay [1]: Nuclear factor erythroid 2-related factor 2/antioxidant responsive element (Nrf2/ARE) small molecule agonists: qHTS cell viability counter screen in human keratinocytes (AID 1919968; active means well fitted curve in the direction sought with a large enough effect in the repeat runs; an effect the other way counts as inactive or inconclusive; further: nearly all actives have a fitted effect of over 55% in size). In a few lines:
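HaCaT ARE reporter line, 1,500 cells/well; 5 h settle, 37 C/5% CO2; cpd in DMSO pinned; 23 h exposure; CellTiter-Fluor, 1 h; fluorescence.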

The nature of assay [2]: Nuclear factor erythroid 2-related factor 2/antioxidant responsive element (Nrf2/ARE) small molecule agonists: luciferase reporter gene qHTS assay in human keratinocytes (AID 1919969). Further: nearly all actives have a fitted effect of over 35% in size. On the technique in general: A reporter such as luciferase makes a cellular process visible.
For assay [3], the target named is Gonadotropin-releasing hormone receptor (Homo sapiens) (UniProt P30968). Put plainly: Human gonadotropin-releasing hormone receptor (GnRHR) small molecule agonists, calcium flux assay in GnRHR-HEK293 cells (AID 1920063). Further: nearly all actives have a fitted effect of over 35% in size. In a few lines: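 GnRHR-HEK293, 1500 cells/well, 18 h 37 C/5% CO2; Ca dye 1 h 37 C; cpd pinned (DMSO), agonist mode; kinetic FL 480/540, 3 min, 1 s reads; 15 conc, n=3.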
Background: Calcium assays in cells follow changes in intracellular calcium, usually with a dye or a luminescent sensor.

Assay [4] deals with KiSS-1 receptor (Homo sapiens) (UniProt Q969F8). Put plainly: Human kisspeptin (KISS1R) small molecule agonists, calcium flux assay in KISS1R-HEK293 cells (AID 1920064; active means well fitted curve in the direction sought with a large enough effect in the repeat runs; an effect the other way counts as inactive or inconclusive). In a few lines:
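Stable human KISS1R HEK293 line; 18 h plating, 37 C/5% CO2; calcium dye 1 h 37 C; compound pin transfer; kinetic fluorescence Ex/Em 480/540, 3 min.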

A short description of assay [5]: G protein-coupled receptor (GPCR) small molecule agonists, calcium flux assay: HEK293 wild type cell line counter screen (AID 1920065). In a few lines: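 Kinetic fluorescence at Ex/Em 480/540, recorded every second over 3 min, served as the read-out after compound addition. Each compound was tested at 15 concentrations in triplicate on cells pre-loaded with calcium dye for 1 h.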

Assay [6] can be described thus: p53 small molecule agonists, cell-based qHTS assay with human liver microsomes (AID 1963577).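 Further: p53 response element beta-lactamase reporter cells with liver microsomes plus NADPH.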 In a few lines:
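HLM-supplemented p53RE-bla reporter assay: 16 h compound exposure at 37 C, microsomes and NADPH each 0.5 mg/mL final, read by fluorescence intensity.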
On the technique in general: Quantitative high-throughput screening tests each substance at several concentrations.

Assay [7] is described as follows: p53 small molecule agonists, cell-based qHTS assay with rat liver microsomes (AID 1963578). In a few lines: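 Quantitative HTS of the Tox21 10K library: p53RE-bla cells, rat liver microsomes plus NADPH at 0.5 mg/mL final each, 16 h at 37 C, beta-lactamase fluorescence detection.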
A short description of assay [8]: p53 small molecule agonists, cell-based qHTS assay with human liver microsomes: qHTS cell viability counter screen (AID 1963579). Further: nearly all actives have a fitted effect of over 45% in size. In a few lines:
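Viability of p53RE-bla cells is measured as CellTiter-Glo luminescence following a 16 h, 37 C incubation with compound, liver microsomes from human donors and NADPH.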

A short description of assay [9]: p53 small molecule agonists, cell-based qHTS assay with rat liver microsomes: qHTS cell viability counter screen (AID 1963580). Further: nearly all actives have a fitted effect of over 45% in size. In a few lines: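 Viability is assessed in parallel with the p53 reporter read: HCT-116 p53RE-bla cells receive compounds plus rat microsomes and NADPH (0.5 mg/mL final apiece), incubate 16 h at 37 C, and then CellTiter-Glo luminescence is recorded.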

Assay [10] can be described thus: p53 small molecule agonists, cell-based qHTS assay: qHTS cell viability counter screen (AID 1963581). Further: nearly all actives have a fitted effect of over 45% in size. In a few lines:
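HCT-116 p53RE-bla cells, 4,000/well, plated 5 h before compound pin transfer; 16 h at 37 C; bla substrate 2 h RT; then CellTiter-Glo, 30 min RT, luminescence.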

Assay [11] is described as follows: p53 small molecule agonists, cell-based qHTS assay (AID 1963582; active means well fitted activation curve with a large enough effect in the signal ratio in the repeat runs, not every such curve was filed as active; the % refers to the signal ratio). In a few lines:
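Reporter line: p53RE-bla. Pre-incubation 5 h, 37 C, 5% CO2; compound (DMSO, pin tool) 16 h, 37 C; B/G FRET substrate 2 h RT; fluorescence intensity read.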

Assay [12] deals with 5-hydroxytryptamine receptor 2A (Homo sapiens) (UniProt P28223). Description: 5-hydroxytryptamine receptor 2A (HTR2A) small molecule agonists, cell-based qHTS assay (AID 1963587). Further: nearly all actives have a fitted effect of over 30% in size. In a few lines: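 CHO cells stably expressing human HTR2A, plated 18 h, loaded with calcium dye 1 h at 37 C. Agonist mode: compounds added and intracellular calcium fluorescence recorded kinetically for 2 min at 1 sec intervals.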

Assay [13] concerns the target Muscarinic acetylcholine receptor M1 (Homo sapiens) (UniProt P11229). Put plainly: Cholinergic receptor muscarinic 1 (CHRM1) small molecule antagonists, cell-based qHTS assay (AID 1963588). Further: nearly all actives have a fitted effect of over 40% in size. In a few lines: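 CHRM1-CHO calcium-flux assay, antagonist mode. Cells were seeded 18 h, dye-loaded 1 h at 37 C and given compound for 5 min at RT, then acetylcholine was added at 50nM. FDSS fluorescence was read 3 min; 15 concentrations, three runs.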

For assay [14] the target is unchanged. Put plainly: Cholinergic receptor muscarinic 1 (CHRM1) small molecule agonists, cell-based qHTS assay (AID 1963589). Further: nearly all actives have a fitted effect of over 35% in size. In a few lines: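 Human M1 in stable CHO line; 18 h plating, 1 h dye load 37 C; cpd added (agonist mode); Ca2+ fluorescence kinetic read, 1 s intervals; 15 conc, 3 runs.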
The target in assay [15] is D(2) dopamine receptor (Homo sapiens) (UniProt P14416). Description: Dopamine D2 receptor (DRD2) small molecule agonists, cell-based qHTS assay (AID 1963594). Further: nearly all actives have a fitted effect of over 35% in size. In a few lines:
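HEK293 cells stably expressing human DRD2, pre-treated with PDE inhibitor Ro20-1724 (0.1 mM final) and compound 10 min at room temperature, then stimulated with NKH477 (200nM […]) for 30 min. cAMP read by HTRF (665/620 nm).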

Assay [16] shares this target. Description: Dopamine D2 receptor (DRD2) small molecule antagonists, cell-based qHTS assay (AID 1963595; active means well fitted inhibition curve with a large enough effect in the signal ratio in the repeat runs, with a control signal flat; the % refers to the signal ratio; further: potency means the concentration at half of the fitted maximal effect). In a few lines: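 Cells were plated and grown for 24 h at 37 °C. Ro20-1724 (0.1 mM final) went in first, then compound for 10 min. NKH477 (200 nM) with quinpirole (12 nM) followed for 30 min at RT, then HTRF detection reagents for 1 h.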
Assay [17] concerns the target Beta-2 adrenergic receptor (Homo sapiens) (UniProt P07550). Put plainly: Adrenergic beta2 receptor (ADRB2) small molecule antagonists, cell-based qHTS assay (AID 1963592). Further: series mostly up to about 92 µM; nearly all actives have a fitted effect of over 50% in size. In a few lines: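 Cells (CHO, stable ADRB2 overexpression) incubated 18-20hr at 37C; compounds added from DMSO; agonist mix (1nM isoproterenol, 100uM IBMX, 25uM Ro-20-1724) added; 0.5hr RT; d2-cAMP and anti-cAMP-cryptate added; 1hr RT; 665/615 nm read.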

Assay [18] shares this target. Put plainly: Adrenergic beta2 receptor (ADRB2) small molecule agonists, cell-based qHTS assay (AID 1963593).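 Further: CHO cells stably overexpressing human ADRB2.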 In a few lines: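 CHO cells stably over-expressing ADRB2 were plated overnight at 37C, then dosed with compounds plus a stimulation mix containing 100uM IBMX and 25uM Ro-20-1724 for 0.5hr at room temperature. cAMP was measured by HTRF competition, 1hr.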
Assay [19] is described as follows: cAMP Responsive Elements (CRE) small molecule agonists, cell-based qHTS assay (AID 1963590). In a few lines:
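HEK 293T CRE-bla, 2,000 cells/well, 18 h preincubation 37 C/5% CO2; cpds (DMSO) pinned, 3 h; LiveBLAzer B/G FRET substrate, 2 h RT.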

A short description of assay [20]: cAMP Responsive Elements (CRE) small molecule antagonists, cell-based qHTS assay (AID 1963591; active means well fitted inhibition curve with a large enough effect in the signal ratio in the repeat runs, not every such curve was filed as active; the % refers to the signal ratio). In a few lines:
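Beta-lactamase reporter read by FRET substrate (LiveBLAzer B/G) after 2 h at room temperature. CRE-bla HEK293T cells had received compound plus 0.25 uM (final) NKH477 for 3 h at 37 °C.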

Unmarked numbers belong to inactive results. Records with an inconclusive call do not appear. The source made the active and inactive calls. Unless noted, the call rests on the fitted dose curve.
On the % scale 0 is the no-effect control and ±100 the full control effect.

KiSS-1 receptor (Homo sapiens), sequence (Q969F8 whole entry, looked up): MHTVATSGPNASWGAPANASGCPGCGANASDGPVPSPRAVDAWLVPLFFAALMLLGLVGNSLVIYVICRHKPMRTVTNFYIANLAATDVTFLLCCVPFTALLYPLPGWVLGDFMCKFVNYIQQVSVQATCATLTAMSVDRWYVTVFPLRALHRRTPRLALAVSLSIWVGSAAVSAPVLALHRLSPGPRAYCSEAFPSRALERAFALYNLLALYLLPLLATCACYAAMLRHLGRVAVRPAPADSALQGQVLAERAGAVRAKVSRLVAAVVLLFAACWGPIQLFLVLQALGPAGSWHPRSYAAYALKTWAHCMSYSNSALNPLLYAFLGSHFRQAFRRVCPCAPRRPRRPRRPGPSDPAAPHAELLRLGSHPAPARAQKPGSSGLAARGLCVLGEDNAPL
D(2) dopamine receptor (Homo sapiens), sequence (P14416 whole entry, looked up): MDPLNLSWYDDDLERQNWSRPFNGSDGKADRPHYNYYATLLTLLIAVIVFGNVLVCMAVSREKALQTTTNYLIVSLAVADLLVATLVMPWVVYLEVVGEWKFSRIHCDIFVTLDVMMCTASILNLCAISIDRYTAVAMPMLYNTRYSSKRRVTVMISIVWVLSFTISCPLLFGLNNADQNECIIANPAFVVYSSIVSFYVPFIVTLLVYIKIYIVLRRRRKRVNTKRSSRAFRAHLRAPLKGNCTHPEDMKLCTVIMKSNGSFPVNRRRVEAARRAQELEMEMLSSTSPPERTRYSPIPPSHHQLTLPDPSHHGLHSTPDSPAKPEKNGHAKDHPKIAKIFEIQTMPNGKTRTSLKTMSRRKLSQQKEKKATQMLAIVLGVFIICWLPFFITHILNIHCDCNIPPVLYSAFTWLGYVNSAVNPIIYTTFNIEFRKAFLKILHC
Beta-2 adrenergic receptor (Homo sapiens), sequence (P07550 whole entry, looked up): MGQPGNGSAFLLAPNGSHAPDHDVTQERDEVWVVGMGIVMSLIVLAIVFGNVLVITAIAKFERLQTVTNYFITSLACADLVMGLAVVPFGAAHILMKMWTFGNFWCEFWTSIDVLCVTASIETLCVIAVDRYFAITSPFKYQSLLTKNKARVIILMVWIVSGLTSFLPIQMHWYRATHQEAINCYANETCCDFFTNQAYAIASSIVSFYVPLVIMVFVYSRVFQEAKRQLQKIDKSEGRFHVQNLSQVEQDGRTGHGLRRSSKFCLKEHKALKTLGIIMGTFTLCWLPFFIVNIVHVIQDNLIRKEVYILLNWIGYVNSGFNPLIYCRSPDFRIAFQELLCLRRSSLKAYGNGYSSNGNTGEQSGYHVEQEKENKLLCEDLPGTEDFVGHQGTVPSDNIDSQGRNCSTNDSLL
Gonadotropin-releasing hormone receptor (Homo sapiens), sequence (P30968 whole entry, looked up): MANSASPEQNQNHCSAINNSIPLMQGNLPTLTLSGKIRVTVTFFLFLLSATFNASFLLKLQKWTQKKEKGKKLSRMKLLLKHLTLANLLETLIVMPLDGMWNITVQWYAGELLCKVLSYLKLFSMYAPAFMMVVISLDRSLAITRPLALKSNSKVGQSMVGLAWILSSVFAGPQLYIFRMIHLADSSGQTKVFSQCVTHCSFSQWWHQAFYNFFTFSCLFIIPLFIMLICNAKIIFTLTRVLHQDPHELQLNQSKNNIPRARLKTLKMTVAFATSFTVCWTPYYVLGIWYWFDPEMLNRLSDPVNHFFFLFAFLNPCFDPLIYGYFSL
5-hydroxytryptamine receptor 2A (Homo sapiens), sequence (P28223 whole entry, looked up): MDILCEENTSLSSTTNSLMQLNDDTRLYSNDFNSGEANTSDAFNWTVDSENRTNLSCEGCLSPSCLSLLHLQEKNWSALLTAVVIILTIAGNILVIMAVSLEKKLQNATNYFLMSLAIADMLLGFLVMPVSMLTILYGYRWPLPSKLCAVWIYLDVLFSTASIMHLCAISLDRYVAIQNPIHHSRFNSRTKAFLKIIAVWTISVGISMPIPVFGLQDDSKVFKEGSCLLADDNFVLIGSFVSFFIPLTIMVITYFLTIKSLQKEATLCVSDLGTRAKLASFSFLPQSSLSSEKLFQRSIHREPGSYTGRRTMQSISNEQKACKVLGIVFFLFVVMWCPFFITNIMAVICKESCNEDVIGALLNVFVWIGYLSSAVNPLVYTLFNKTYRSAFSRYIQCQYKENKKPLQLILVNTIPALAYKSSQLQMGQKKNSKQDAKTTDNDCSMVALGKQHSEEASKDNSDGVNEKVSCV
Muscarinic acetylcholine receptor M1 (Homo sapiens), sequence (P11229 whole entry, looked up): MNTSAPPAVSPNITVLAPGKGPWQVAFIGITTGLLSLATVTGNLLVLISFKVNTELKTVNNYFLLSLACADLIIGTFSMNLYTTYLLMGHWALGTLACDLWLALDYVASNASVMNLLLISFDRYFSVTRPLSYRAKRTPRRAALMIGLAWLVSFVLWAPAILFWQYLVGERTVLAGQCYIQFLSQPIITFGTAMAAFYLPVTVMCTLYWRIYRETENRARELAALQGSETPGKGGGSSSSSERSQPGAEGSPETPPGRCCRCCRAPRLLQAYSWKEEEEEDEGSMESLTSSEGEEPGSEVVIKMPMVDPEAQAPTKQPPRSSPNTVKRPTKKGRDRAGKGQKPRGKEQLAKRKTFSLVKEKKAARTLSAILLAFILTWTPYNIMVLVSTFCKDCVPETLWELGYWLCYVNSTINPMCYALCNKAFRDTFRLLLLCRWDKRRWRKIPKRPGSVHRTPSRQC

On to `CC[C@H](NC(=O)c1cc(F)ccc1NS(=O)(=O)c1cccc2cccnc12)c1ccccc1`, for which the Potency result in [1], in [2], in [3], in assay [6], in assay [7] and in assay [8] was “inactive” each time. Besides, the Potency entry in [9], in assay [10], in assay [11], in [12], in assay [13] and in assay [14] was “inactive” each time. The Potency result in assay [15] and in [16] was “inactive” each time. For the same molecule, the result in assay [4] and in assay [5] was inactive.

Consider `Cn1c(=O)cc(Oc2ccc(F)cc2F)c2cnc(NCC(C)(C)O)nc21`, for which the Potency result in assay [1], in assay [2], in assay [3], in assay [6], in [7] and in assay [8] was “inactive” each time. In addition, the Potency result in [9], in assay [10], in assay [11], in assay [12], in [13] and in assay [14] was “inactive” each time. The Potency result in [17], in assay [18], in assay [15] and in assay [16] was “inactive” in each case. Besides, the outcome in [4] and in assay [5] was inactive.

On to `COc1ccc(-c2cc(=O)c3c(O)cc(O[C@@H]4O[C@H](CO[C@@H]5O[C@@H](C)[C@H](O)[C@@H](O)[C@H]5O)[C@@H](O)[C@H](O)[C@H]4O)cc3o2)cc1O`, for which the Potency entry in assay [1], in [2], in [3], in assay [6], in assay [7] and in assay [8] was “inactive” each time. Moreover, the Potency entry in [9], in assay [10], in assay [11], in [12], in assay [13] and in assay [19] was “inactive” throughout. In addition, the Potency entry in assay [20], in assay [17], in [18], in assay [15] and in assay [16] was “inactive” throughout. The result in assay [4] and in assay [5] was inactive.

Consider `COc1ccc(C(C)=O)cc1`, for which the Potency entry in assay [1], in [2], in [3], in assay [6], in assay [7] and in assay [8] was “inactive” in each case. For the same molecule, the Potency entry in assay [9], in [10], in assay [11], in [12], in [14] and in assay [19] was “inactive” throughout. Further, the Potency result in assay [20], in assay [17], in [18], in assay [15] and in assay [16] was “inactive” each time. Further, the result in assay [4] and in assay [5] was inactive.

Consider `Cc1nc2n(c(=O)c1CCN1CCC(c3noc4cc(F)ccc34)CC1)CCC[C@H]2O`, for which the activity change, negative = cytotoxicity is 0.553% [at 19 µM] in assay [1], -2.44% [at 13.5 µM] in assay [8], 3.38% [at 13.5 µM] in assay [9] and -16.9% [at 13.5 µM] in assay [10]. In addition, in assay [2], the activity, positive = activation was 1.67% [at 19 µM]. In [3], the activity change was -1.01% [at 11.8 µM, active compounds read high]. The activation in assay [4] is 2.67% [at 15.8 µM]; in [5], -0.871% [at 11.8 µM]; in assay [6] it was -1.61% [at 13.5 µM]; in assay [7], -1.62% [at 13.6 µM]; in assay [11], -2.71% [at 13.5 µM]; in assay [12], -9.85% [at 15.9 µM]. Moreover, the figures for the activation in assay [14] and in [19] were -0.822% [at 15.8 µM] and -1.39% [at 19 µM], respectively. Also, the activity change, negative = inhibition in assay [20] was 6.49% [at 18.9 µM]; in assay [17], -0.824% [at 19 µM]. The Potency result in assay [18] was “inactive”. Moreover, the Potency in assay [16] was 32.6 nM (active).

Regarding `CC[N+](CC)(CCNC(=O)C(=O)NCC[N+](CC)(CC)Cc1ccccc1Cl)Cc1ccccc1Cl`, the Potency entry in [1], in assay [2], in assay [3], in assay [6], in assay [7] and in assay [8] was “inactive” throughout. Besides, the Potency result in [9], in assay [10], in assay [11], in assay [12], in assay [14] and in [19] was “inactive” in each case. Further, the Potency entry in [20], in assay [17], in assay [15] and in [16] was “inactive” each time. Moreover, the outcome in [4] and in assay [5] was inactive.

As to `CC(C)C/C=C(\C=O)c1ccccc1`, the Potency result in [1], in assay [2], in [3], in [6], in [7] and in [8] was “inactive” each time. The Potency entry in [9], in assay [10], in assay [11], in assay [12], in [14] and in [19] was “inactive” in each case. In addition, the Potency entry in assay [20], in assay [17], in assay [15] and in [16] was “inactive” in each case. For the same molecule, the outcome in [4] and in assay [5] was inactive.

For the origin of these results see PubChem BioAssay (Tox21).
